Here are results for 40 molecules from PubChem BioAssay (EPA / NIEHS).

Results filed as inconclusive are left out. The source made the active and inactive calls. How the source made its calls: active means hit-call score of the fitted dose curve at least 0.9, where 1 is the maximum; inconclusive means response in the unintended direction; inactive means score below 0.9.

Chain of Cellular tumor antigen p53 (Homo sapiens) (P04637 whole entry, looked up, the tested form may be a part): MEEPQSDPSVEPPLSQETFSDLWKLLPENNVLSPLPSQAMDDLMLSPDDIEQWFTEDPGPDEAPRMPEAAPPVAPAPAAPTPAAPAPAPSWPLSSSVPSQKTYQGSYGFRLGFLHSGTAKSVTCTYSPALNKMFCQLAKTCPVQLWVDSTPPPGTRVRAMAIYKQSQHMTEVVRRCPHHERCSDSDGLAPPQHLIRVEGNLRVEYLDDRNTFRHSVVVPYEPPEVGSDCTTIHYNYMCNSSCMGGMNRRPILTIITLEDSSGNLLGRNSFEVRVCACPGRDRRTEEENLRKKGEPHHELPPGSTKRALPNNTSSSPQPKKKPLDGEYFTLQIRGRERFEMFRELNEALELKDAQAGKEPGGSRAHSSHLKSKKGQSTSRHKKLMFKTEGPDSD

For the assay, the target named is Cellular tumor antigen p53 (Homo sapiens) (UniProt P04637). Description: TOX21_p53_BLA_p2_ratio: Tox21 HCT-116 p53 Agonism Beta-lactamase Assay, Ratio, Phase 2 (AID 2283592). An excerpt:
TOX21_p53_BLA_p2 is a cell-based, single-readout assay that uses HCT116, a human intestinal cell line, […] in a 1536-well plate.TOX21_p53_BLA_p2_ratio is an assay readout measuring reporter gene via receptor activity and designed using inducible reporter (beta lactamase induction) detected with GAL4 b-lactamase reporter gene. The signal is derived from the ratio of cleaved (ch2) to uncleaved (ch1) reporter gene substrate used as the measure of target activity.Data from the assay component TOX21_p53_BLA_p2_ratio was analyzed into 1 assay endpoint. This assay endpoint, TOX21_p53_BLA_p2_ratio, was analyzed in the positive analysis fitting direction relative to DMSO as the negative control and baseline of activity. Using a type of inducible reporter, gain-of-signal activity can be used to understand changes in the reporter gene as they relate to the gene TP53. Furthermore, this assay endpoint can be referred to as a primary readout, because this assay has produced multiple assay endpoints and this ratio serves a reporter gene function to understand target activity. To generalize the intended target to other relatable targets, this assay endpoint is annotated to the DNA binding intended target family, where the subfamily is tumor suppressor.
Thawing Method: Place 14 mL of pre-warmed thaw medium into a 15 mL of conical tub. Remove the vial of cells to be thawed from liquid nitrogen and thaw rapidly by placing at 37C in a water bath with gentle agitation for 1-2 minutes. Decontaminate the vial by wiping with 70% ethanol before opening in a biological safety cabinet. Transfer the vial contents drop-wise into 14 mL of thaw medium in a sterile 15-mL conical tub. Centrifuge cells at 900 rpm for 4 minutes and resuspend in thaw medium. Transfer contents to the T75 tissue culture flask containing Thaw Medium and place flask in a humidified 37C/5% CO2 incubator. Switch to growth medium at first passage.Propagation Method: Aspirate medium, rinse once in DPBS, add 0.25% Trypsin/EDTA and swirl to coat the cell evenly. Add an equal volume of Growth Medium to inactivate Trypsin after 2-3 minutes incubation at 37C. Centrifuge cells at 900 rpm for 4 minutes and resuspend in growth medium. Cell should be passage or fed at least twice a week.Assay Protocol: Harvest cells from culture in growth medium and resuspend in assay medium. 2.2 Dispense 4000 cells/5 uL/well into 1536-well black/clear bottom plates using a Multidrop dispenser. After the cells were incubated at 37C for 5 hours, 23 nL of compounds dissolved in DMSO were transferred to the assay plate by a PinTool resulting in a 217-fold dilution. Incubate the plates for 16 hours at 37C, 5% CO2. Add 1 uL of 6X LiveBLAzer FRET B/G (CCF4-AM) Substrate Mixture to each well using a BioRAPTR dispenser and incubate the plates at room temperature for 2 hours. Measure fluorescence intensity at 460 and 530 nm emission and 405 nm excitation by an Envision detector. Data is expressed as the ratio of 460nm/530nm emissions. Add 4 uL of Cell-titer Glo to each well using BioRAPTR and incubate the plates at room temperature for 2 hours. Measure fluorescence intensity by a VewLux plate reader.
For the molecule `CCCC(C)C`, the outcome was inactive.
On the same count and under the same terms, the result for `O=CC1CC=CCC1` (stereo not given) reads “inactive”; that for `C[C@@H]1CC[C@@]2(OC1)O[C@H]1C[C@H]3[C@@H]4CC[C@H]5C[C@@H](O)CC[C@]5(C)[C@H]4CC(=O)[C@]3(C)[C@H]1[C@@H]2C`, “inactive”; that for `CCC(CO)(CO)[N+](=O)[O-]`, “inactive”.
Still for that read-out and setting: the same measure for `c1ccc2c(c1)Sc1ccccc1N2CCN1CCCC1`: “inactive”.
Same read-out and setting: the same measure for `CCCCc1ncc(/C=C(\Cc2cccs2)C(=O)O)n1Cc1ccc(C(=O)O)cc1`: “inactive”; for `Cc1cccc(O)c1N`: “inactive”.
Take `C=CCCCCCCCC`: the result was inactive.
Same read-out and setting: the same measure for `CCN(CC)CCOC(=O)C(c1ccccc1)C1CCCCC1` (stereo not given): “inactive”; for `CN(C)CCN(Cc1ccc(Cl)cc1)c1ccccn1`: “inactive”; for `O=C(O)[C@H](O)c1ccccc1`: “inactive”.
The same measure, in the same setting: the same measure for `CCOc1ccccc1N`: “inactive”; for `Cl/C(=C\n1cncn1)c1ccc(Cl)cc1Cl`: “inactive”; for `O=C(CO)[C@@H](O)[C@H](O)[C@@H](O)CO`: “inactive”.
The same measure, in the same setting: the same measure for `C=N[C@@H](C(=O)N[C@@H]1C(=O)N2[C@@H]1SC(C)(C)[C@@H]2C(=O)O)c1ccccc1`: “inactive”.
As a reminder, the AC50 is the midpoint of the concentration-response curve, whichever way the signal moves. As for `CC(=O)c1ccc2ccc3ccccc3c2c1`, the AC50 is 85.8 µM (active).
For `C=CC(C)(O)CC/C=C(/C)CCC=C(C)C` (stereo not given), the result was inactive.
Consider `Cc1ccc2cccnc2c1`, for which the result was inactive.
The same measure, in the same setting: the same measure for `CC(C)N=C=NC(C)C`: “inactive”.
With `CCC(=O)Nc1ccc(O)cc1`, the outcome was inactive.
Still for that read-out and setting: the result for `OC[C@H]1O[C@@H](OCCc2ccc(O)cc2)[C@H](O)[C@@H](O)[C@@H]1O` reads “inactive”; that for `CCN(C)C(=O)Oc1cccc([C@H](C)N(C)C)c1`, “inactive”.
The same measure, in the same setting: the same measure for `CCOC(=O)C1=C(C)NC(C)=C(C(=O)OC)C1c1cccc(Cl)c1Cl` (stereo not given): “inactive”; for `O=C(Nc1cccc(C2=NCCN2)c1)Nc1cccc(C2=NCCN2)c1`: “inactive”; for `Oc1ccc(C(O)CNCCCCCCNCC(O)c2ccc(O)c(O)c2)cc1O` (stereo not given): “inactive”.
The same measure, in the same setting: the same measure for `O=C(O)COc1ccccc1/C=N/NC(=O)c1ccncc1`: “inactive”; for `C#CC(O)CCCCC` (stereo not given): “inactive”; for `N#CSc1ccc(N)c([N+](=O)[O-])c1`: “inactive”.
Consider `CC(=O)OCC(=O)[C@@]1(O)CC[C@H]2[C@@H]3CCC4=CC(=O)CC[C@]4(C)C3=CC[C@@]21C`, for which the result was inactive.
The same measure, in the same setting: the same measure for `Cc1ccc(O)c(N)c1`: “inactive”.
Still for that read-out and setting: the same measure for `FC1(F)C(F)(F)C(F)(F)C2(F)C(F)(F)C(F)(F)C(F)(F)C(F)(F)C2(F)C1(F)F` (stereo not given): “inactive”; for `ClC(Cl)Cl`: “inactive”; for `COc1cc(C(=O)NCCCCCC(=O)O)cc(OC)c1OC`: “inactive”.
On to `O=C(O)CCS`, for which the result was inactive.
Still for that read-out and setting: the same measure for `Nc1cc(C(=O)O)c(O)c(S(=O)(=O)O)c1`: “inactive”; for `CC(C)(C)NCC(O)COc1cccc2c1CCC(=O)N2` (stereo not given): “inactive”.
For the molecule `CC(=O)OCC(=O)[C@@]1(O)[C@H](C)C[C@H]2[C@@H]3C[C@H](F)C4=CC(=O)C=C[C@]4(C)[C@H]3[C@@H](O)C[C@@]21C`, the result was inactive.
Consider `COc1ccc(Nc2ccc(OC)cc2)cc1`, for which the AC50 was 71.5 µM (active).
Take `COCCOC(=O)CC#N`: the result was inactive.
On the same count and under the same terms, the result for `O=C1NC(=O)c2cc([N+](=O)[O-])ccc21` reads “inactive”.
